Inconclusive results are not listed. Active and inactive are the calls of the source. Unless noted, calls come from the whole dose curve; as a rule, active = well fitted curve in the direction sought with a large enough effect in the repeat runs; inconclusive = weak or mixed curves; inactive = no such curve, though single readings can be large; an effect the other way counts as inactive or inconclusive.
How the values were obtained:
[1] = qHTS assay to identify small molecule antagonists of the retinoid acid receptor (RAR) signaling pathway - cell viability counter screen (AID 1159551); settings: C3RL4 cells viability, ATP luminescence (CellTiter-Glo), 6 h; series mostly up to 92.4 µM; note: nearly all actives have a fitted effect of over 35% in size
Procedure, shortened: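 Following overnight attachment, C3RL4 reporter cells received DMSO-dissolved compounds and then retinol (1 uM final). Six hours later at 37 C, ATP content was measured by CellTiter-Glo luminescence.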

[2] = qHTS assay to identify small molecule antagonists of the retinoic acid receptor (RAR) signaling pathway (AID 1159552; note: nearly all actives have a fitted effect of over 50% in size); settings: C3RL4 RARE luciferase reporter, retinol-stimulated, 6 h; series mostly up to 92.4 µM
Procedure, shortened: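 Using a RARE-driven luciferase construct in C3RL4 cells, retinol at 1 uM final provided the agonist stimulus while compounds were co-applied. After 6 hours at 37 C, luminescence was recorded to flag inhibitors of retinol signaling.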

[3] = qHTS assay to identify small molecule agonists of the retinoic acid receptor (RAR) signaling pathway (AID 1159553); settings: C3RL4 RARE luciferase reporter, agonist, 6 h; activation: at 73.3 µM (top of the series)
Procedure, shortened: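 Cell line C3RL4, RARE luciferase reporter. Treatment: compounds in DMSO, 6 hr, 37 C, 5% CO2, after overnight plating. Detection: luminescence, 30 min RT after reagent.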

[4] = qHTS assay to identify small molecule antagonists of the estrogen related receptor (ERR) signaling pathway from Tox21 library - cell viability counter screen (AID 1224834); settings: ERR reporter cells viability, CellTiter-Fluor, 17.5 h; series mostly up to 92.4 µM; note: nearly all actives have a fitted effect of over 30% in size; note: potency is the fitted concentration of half-maximal effect
Procedure, shortened: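 Viability readout (CellTiter-Fluor fluorescence, 30 min at 37 C) multiplexed with the ERR assay; cells treated 17.5 h at 37 C with compounds delivered in DMSO.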

[5] = target: Nuclear receptor subfamily 1 group I member 3 (Homo sapiens) (UniProt Q14994); assay: qHTS assay to identify small molecule antagonists of the constitutive androstane receptor (CAR) signaling pathway (AID 1224838); settings: HepG2-CYP2B6-hCAR luciferase, CITCO-stimulated, 24 h; series mostly up to 92.4 µM;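 note: HepG2 cells stably expressing hCAR with CYP2B6 luciferase reporter stimulated by CITCO; nearly all actives have a fitted effect of over 40% in size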
Procedure, shortened: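 Quantitative HTS in double-stable HepG2-CYP2B6-hCAR cells. After 4 h plating, cells get compound (15 concentrations) and CITCO at 50 nM final, incubate 24 h at 37 C, then ONE-Glo luminescence is read.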

[6] = qHTS assay to identify small molecule agonists of the hypoxia (HIF-1) signaling pathway - cell viability counter screen (AID 1224844; calls by dose curve; note: nearly all actives have a fitted effect of over 50% in size); settings: HRE-bla ME-180 viability, CellTiter-Glo luminescence, 17 h; series mostly up to 76.8 µM
Procedure, shortened: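 Luminescent ATP content (CellTiter-Glo, 30 min, room temperature) served as the viability measure in HRE-bla ME-180 cells exposed to compounds for 17 hrs in low-serum medium (0.5% dialyzed FBS).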

[7] = qHTS assay to identify small molecule agonists of H2AX (AID 1224845; active = well fitted activation curve with a large enough effect in the signal ratio in the repeat runs, not every such curve was filed as active; the % refers to the signal ratio); settings: CHO-K1 phospho-H2AX Ser139 HTRF, 3 h; series mostly up to 154 µM
Procedure, shortened: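 Wild-type CHO-K1 cells, plated overnight, exposed 3hr at 37C to 15 concentrations (0.76% DMSO final). Lysed, then HTRF anti-pH2AX (S139) cryptate and anti-H2AX-d2 antibodies, 24 hr room temperature; 665/620 nm emission read.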

[8] = qHTS assay to identify small molecule agonists of the hypoxia (HIF-1) signaling pathway (AID 1224846; active = well fitted activation curve with a large enough effect in the signal ratio in the repeat runs, not every such curve was filed as active; the % refers to the signal ratio); settings: HRE-bla ME-180 cells, beta-lactamase ratio, 17 h; series mostly up to 76.8 µM
Procedure, shortened: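 Measured by blue/green FRET after loading CCF4-AM: beta-lactamase expressed from a hypoxia response element in ME-180 cells. Test agents were delivered in DMSO and left 17 hrs; cells had been plated 5 hrs earlier in low-serum (0.5% dialyzed FBS) medium.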

[9] = qHTS assay to identify small molecule agonists of the constitutive androstane receptor (CAR) signaling pathway - cell viability counter screen (AID 1224836); settings: HepG2-CYP2B6-hCAR viability, CellTiter-Fluor, 23 h, PK11195 added to every well; series mostly up to 92.4 µM; note: nearly all actives have a fitted effect of over 45% in size
Procedure, shortened: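 Multiplexed viability check: HepG2-CYP2B6-hCAR cells, 15-point compound dosing, 0.75 uM PK11195 final, 23 h at 37 C, CellTiter-Fluor fluorescence.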

[10] = qHTS assay to identify small molecule antagonists of the constitutive androstane receptor (CAR) signaling pathway - cell viability counter screen (AID 1224837); settings: HepG2-CYP2B6-hCAR viability, CellTiter-Fluor, 23 h, co-treated with 50 nM CITCO; series mostly up to 92.4 µM; note: nearly all actives have a fitted effect of over 45% in size
Procedure, shortened: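 Fluorescence from CellTiter-Fluor served as the viability signal. Human hepatoma HepG2 cells stably bearing hCAR and CYP2B6-2.2kb received compound plus CITCO (50 nM final) for 23 hr.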

[11] = qHTS assay to identify small molecule antagonists of the estrogen related receptor signaling pathway with the pleiotropic PPARgamma coactivator (PGC) from Tox21 10K library - cell viability counter screen (AID 1224840; active = well fitted cell-killing curve with a large enough effect in the repeat runs, not every such curve was filed as active; note: nearly all actives have a fitted effect of over 40% in size); settings: PGC/ERR reporter cells viability, CellTiter-Fluor, 17.5 h; series mostly up to 92.4 µM
Procedure, shortened: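 Compounds in DMSO, alongside positive and negative controls, were pinned onto PGC/ERR cells (2,000 per well). Exposure lasted 17.5 hours at 37 C, followed by a 30-minute CellTiter-Fluor incubation and fluorescence reading.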

[12] = qHTS assay to identify small molecule antagonists of the estrogen related receptor signaling pathway with the pleiotropic PPARgamma coactivator (PGC) from Tox21 10K library (AID 1224841; call rule not given here; note: actives are mostly falling curves and most rising ones were filed inactive; nearly all actives have a fitted effect of over 50% in size); settings: PGC/ERR reporter cell line, ONE-Glo luciferase, 18 h; series mostly up to 92.4 µM
Procedure, shortened: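 Compound exposure ran 18 hours at 37 C in PGC/ERR cells (2,000/well) that had first rested 6 hours in a 37 C/5% CO2 incubator. Luciferase activity was then detected with One-Glo after a 30-minute room-temperature step.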

[13] = qHTS assay to identify small molecule agonists of the estrogen related receptor signaling pathway with the pleiotropic PPARgamma coactivator (PGC) from Tox21 10K library (AID 1224842); settings: PGC/ERR reporter cell line, luciferase ONE-Glo, 18 h; series mostly up to 92.4 µM; note: nearly all actives have a fitted effect of over 15% in size
Procedure, shortened: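 PGC/ERR reporter cell line, 2,000 cells per well, incubated 6 h at 37 C before 23 nL compound in DMSO was added. After 18 h at 37 C, One-Glo luminescence read following 30 min at room temperature.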

[14] = target: Thyrotropin receptor (Homo sapiens) (UniProt P16473); assay: qHTS assay to identify small molecule agonists of the thyroid stimulating hormone receptor (TSHR) signaling pathway (AID 1224843; calls by dose curve; note: nearly all actives have a fitted effect of over 45% in size); settings: TSHR-HEK293 cells, cAMP HTRF, agonist mode, 30 min; series mostly up to 92.4 µM
Procedure, shortened: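 Steps: seed 800 TSHR-HEK293 cells per well; add test compound and hold 30 min at ambient temperature; dispense cAMP-d2 then anti-cAMP cryptate; incubate 1 h at ambient; measure fluorescence intensity.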

[15] = qHTS assay to identify small molecule antagonists of the estrogen related receptor (ERR) signaling pathway from Tox21 library (AID 1224848); settings: ERR reporter cell line, luciferase antagonist mode, 18 h; series mostly up to 92.4 µM; note: nearly all actives have a fitted effect of over 50% in size
Procedure, shortened: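 Luminescent reporter read-out (ONE-Glo) from NTP's ERR cell line after 18 h treatment at 37 C with DMSO-dissolved Tox21 compounds; cells pre-plated 6 h beforehand at 2,000 per well.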

[16] = qHTS assay to identify small molecule agonists of the estrogen related receptor (ERR) signaling pathway from Tox21 library (AID 1224849; calls by dose curve; note: nearly all actives have a fitted effect of over 15% in size); settings: ERR reporter cell line, ONE-Glo luciferase, 18 h; series mostly up to 92.4 µM
Procedure, shortened: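 We plated ERR reporter cells, waited 6 h, added compounds in DMSO by pin tool and incubated them 18 h at 37 C. ONE-Glo was then added and luminescence read after 30 min.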

[17] = target: Luciferin 4-monooxygenase (Photinus pyralis) (UniProt P08659); assay: qHTS assay to identify small molecule inhibitors of firefly luciferase (AID 1224835); note: nearly all actives have a fitted effect of over 25% in size; settings: purified P. pyralis luciferase, luminescence inhibition; series mostly up to 115 µM
Procedure, shortened: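 Biochemical qHTS: compounds run as interplate titrations against purified firefly enzyme, with D-luciferin and ATP each at its KM concentration. Light output recorded by CCD imaging.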

[18] = qHTS assay to identify small molecule agonists of H2AX - cell viability counter screen (AID 1224847; calls by dose curve; note: top concentration of the series differs between compounds; nearly all actives have a fitted effect of over 30% in size); settings: CHO-K1 viability, CellTiter-Glo luminescence, 3 h; series mostly up to 154 µM
Procedure, shortened: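 After overnight plating of 1000 CHO-K1 cells per well, a 15-concentration compound series was applied for 3 hr at 37C. Luminescence from CellTiter-Glo, read following 30 min at room temperature, reflected cell viability.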

Measured: Potency

Luciferin 4-monooxygenase (Photinus pyralis), sequence (P08659 whole entry, looked up): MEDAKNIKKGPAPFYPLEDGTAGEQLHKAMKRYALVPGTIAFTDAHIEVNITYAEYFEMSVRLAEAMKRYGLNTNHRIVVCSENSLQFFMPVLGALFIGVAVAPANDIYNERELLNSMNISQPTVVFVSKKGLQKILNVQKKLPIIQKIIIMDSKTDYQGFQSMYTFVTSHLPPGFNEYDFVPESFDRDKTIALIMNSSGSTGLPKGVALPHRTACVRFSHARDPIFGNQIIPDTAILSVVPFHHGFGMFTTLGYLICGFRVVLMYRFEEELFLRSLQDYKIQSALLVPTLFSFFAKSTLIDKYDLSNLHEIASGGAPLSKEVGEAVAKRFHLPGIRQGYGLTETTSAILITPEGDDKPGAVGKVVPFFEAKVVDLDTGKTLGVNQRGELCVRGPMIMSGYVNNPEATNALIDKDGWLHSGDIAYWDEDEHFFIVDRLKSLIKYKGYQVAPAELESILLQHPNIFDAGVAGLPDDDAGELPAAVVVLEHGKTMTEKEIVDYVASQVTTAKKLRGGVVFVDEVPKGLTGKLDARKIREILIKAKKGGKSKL
Nuclear receptor subfamily 1 group I member 3 (Homo sapiens), sequence (Q14994 whole entry, looked up): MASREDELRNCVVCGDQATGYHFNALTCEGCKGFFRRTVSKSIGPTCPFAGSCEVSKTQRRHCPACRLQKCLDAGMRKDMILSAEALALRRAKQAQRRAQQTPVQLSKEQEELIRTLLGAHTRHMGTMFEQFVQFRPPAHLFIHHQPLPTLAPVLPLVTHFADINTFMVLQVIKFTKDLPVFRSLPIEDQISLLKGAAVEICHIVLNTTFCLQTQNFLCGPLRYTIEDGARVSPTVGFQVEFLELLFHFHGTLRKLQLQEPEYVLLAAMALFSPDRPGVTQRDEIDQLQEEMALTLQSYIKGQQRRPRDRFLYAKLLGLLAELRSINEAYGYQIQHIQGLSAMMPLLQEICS
Thyrotropin receptor (Homo sapiens), sequence (P16473 whole entry, looked up): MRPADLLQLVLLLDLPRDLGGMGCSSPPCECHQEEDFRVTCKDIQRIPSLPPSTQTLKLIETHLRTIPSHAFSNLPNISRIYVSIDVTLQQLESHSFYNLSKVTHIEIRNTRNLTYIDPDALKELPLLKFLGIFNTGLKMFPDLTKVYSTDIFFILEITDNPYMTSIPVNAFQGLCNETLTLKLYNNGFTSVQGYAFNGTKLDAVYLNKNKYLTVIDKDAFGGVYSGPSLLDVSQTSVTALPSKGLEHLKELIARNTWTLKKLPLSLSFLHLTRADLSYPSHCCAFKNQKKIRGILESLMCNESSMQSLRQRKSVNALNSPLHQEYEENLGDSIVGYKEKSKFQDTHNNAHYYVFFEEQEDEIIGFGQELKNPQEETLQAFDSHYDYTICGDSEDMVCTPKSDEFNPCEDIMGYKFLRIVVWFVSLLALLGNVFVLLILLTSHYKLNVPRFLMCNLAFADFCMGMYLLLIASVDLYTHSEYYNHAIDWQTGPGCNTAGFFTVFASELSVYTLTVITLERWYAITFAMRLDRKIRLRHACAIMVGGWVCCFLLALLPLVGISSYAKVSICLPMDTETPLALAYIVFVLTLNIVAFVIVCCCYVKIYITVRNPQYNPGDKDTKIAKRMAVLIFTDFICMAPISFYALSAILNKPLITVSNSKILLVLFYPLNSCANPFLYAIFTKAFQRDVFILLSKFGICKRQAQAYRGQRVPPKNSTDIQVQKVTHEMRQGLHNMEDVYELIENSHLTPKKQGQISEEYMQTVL

COc1cc([N+](=O)[O-])ccc1N
active: [4] 24.3 µM
inactive: [1] | [2] | [3] | [5] | [6] | [7] | [8]

O=C1c2ccccc2-c2ccccc21
not listed: [17] | [18]
inactive: all other assays above

Cc1nc2ccccc2c(=O)o1
not listed: [7] | [11] | [12] | [13] | [15] | [16]
inactive: all other assays above

OC[C@@H](O)[C@H](O)[C@@H](O)[C@@H](O)CO
not listed: [5]
inactive: all other assays above

CN[C@@H]1[C@@H](O)[C@@H](O[C@@H]2[C@H](O)[C@H](O[C@H]3OC(CN)=CC[C@H]3N)[C@@H](N)C[C@H]2N)OCC1(C)O (some centres not stated)
not listed: [3] | [5] | [8] | [9] | [10] | [14]
inactive: all other assays above

CNC(=O)C(c1ccccc1)c1ccccc1
not listed: [5] | [7] | [12] | [13] | [15] | [16] | [18]
inactive: all other assays above

O=S1(=O)CCCC1
not listed: [3] | [4] | [12] | [13] | [14] | [15] | [16]
inactive: all other assays above

NS(=O)(=O)c1cc2c(cc1Cl)NC(C(Cl)Cl)NS2(=O)=O (configuration not stated)
inactive: [1] | [2] | [4] | [17] | [9] | [10] | [11] | [14] | [6] | [7]

CCOC(=O)CC(CC(=O)OCC)(OC(C)=O)C(=O)OCC
not listed: [8] | [11] | [12] | [13] | [14] | [15] | [16]
inactive: all other assays above

C[Si]1(C)N[Si](C)(C)N[Si](C)(C)N1
not listed: [3] | [12] | [13] | [14] | [15] | [16] | [17]
inactive: all other assays above

C=C[C@@H](C)CCC=C(C)C
not listed: [5] | [6] | [12] | [13] | [15] | [16]
inactive: all other assays above

CC(=O)OCC(=O)[C@@]1(O)[C@H](OC(C)=O)C[C@H]2[C@@H]3CCC4=CC(=O)C=C[C@]4(C)[C@@]3(F)[C@@H](O)C[C@@]21C
inactive: [1] | [2] | [17] | [9] | [10] | [5] | [11] | [6] | [7] | [8]

Cn1c(=O)c2c(ncn2CC2OCCO2)n(C)c1=O
not listed: [7] | [9] | [14] | [18]
inactive: all other assays above

CCCCCC1Nc2cc(C(F)(F)F)c(S(N)(=O)=O)cc2S(=O)(=O)N1 (configuration not stated)
not listed: [5] | [6] | [12] | [13] | [14] | [15] | [16]
inactive: all other assays above

CCc1nccnc1C
not listed: [5] | [18]
inactive: all other assays above

C[C@H](CCC(=O)O)[C@H]1CC[C@H]2[C@@H]3[C@H](O)C[C@@H]4C[C@H](O)CC[C@]4(C)[C@H]3C[C@H](O)[C@]12C
not listed: [3] | [5] | [12] | [13] | [14] | [15] | [16]
inactive: all other assays above

CC(C)SCc1ccco1
not listed: [5] | [8] | [14] | [18]
inactive: all other assays above

From PubChem BioAssay (Tox21)
